# TDP1 block – inhibitors of human tyrosyl-DNA phosphodiesterase TDP1. recombinant TDP1, AlphaScreen DNA substrate cleavage. Q9NUW8. AID 485290. Potency, µM (series often up to 130 µM), hits mostly inhibitors. actives 0.28% (n = 350,000); also: nearly all actives have a fitted effect of over 40% in size
#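 Here, a 5' biotin and 3' phosphotyrosine-FITC DNA oligonucleotide reports Tdp1 activity: intact substrate bridges AlphaScreen beads, while cleavage leaves a 3' phosphate and drops signal. All incubations at room temperature.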
# DT40 TDP1 CPT – growth inhibition of DT40 Tdp1-/-;hTDP1 cells with camptothecin (screen for TDP1 inhibitors); chicken DT40 Tdp1-/-;hTDP1 cells + 20 nM CPT, ATP luminescence, 48 h; actives 12% (n = 420,000); Potency, µM (titrated, usually from 46.2 µM), usual class: inhibitors; also: nearly all actives have a fitted effect of over 55% in size
#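 Chicken DT40 Tdp1-/- cells complemented with human TDP1, 400 cells/well, exposed to compounds plus 20 nM camptothecin for at least 48 h at 37 C; viability read as ATP content by CellTiter-Glo luminescence.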
# GCN5L2 inh – GCN5L2 (KAT2A) acetyltransferase inhibition; Q92830; GCN5L2 HAT assay, ThioGlo1 CoA-SH fluorescence; Potency, µM (doses to about 58.9 µM), most hits filed as inhibitors; actives 0.21% (n = 390,000); AID 504327
# Target sequence (Q92830 whole entry, looked up): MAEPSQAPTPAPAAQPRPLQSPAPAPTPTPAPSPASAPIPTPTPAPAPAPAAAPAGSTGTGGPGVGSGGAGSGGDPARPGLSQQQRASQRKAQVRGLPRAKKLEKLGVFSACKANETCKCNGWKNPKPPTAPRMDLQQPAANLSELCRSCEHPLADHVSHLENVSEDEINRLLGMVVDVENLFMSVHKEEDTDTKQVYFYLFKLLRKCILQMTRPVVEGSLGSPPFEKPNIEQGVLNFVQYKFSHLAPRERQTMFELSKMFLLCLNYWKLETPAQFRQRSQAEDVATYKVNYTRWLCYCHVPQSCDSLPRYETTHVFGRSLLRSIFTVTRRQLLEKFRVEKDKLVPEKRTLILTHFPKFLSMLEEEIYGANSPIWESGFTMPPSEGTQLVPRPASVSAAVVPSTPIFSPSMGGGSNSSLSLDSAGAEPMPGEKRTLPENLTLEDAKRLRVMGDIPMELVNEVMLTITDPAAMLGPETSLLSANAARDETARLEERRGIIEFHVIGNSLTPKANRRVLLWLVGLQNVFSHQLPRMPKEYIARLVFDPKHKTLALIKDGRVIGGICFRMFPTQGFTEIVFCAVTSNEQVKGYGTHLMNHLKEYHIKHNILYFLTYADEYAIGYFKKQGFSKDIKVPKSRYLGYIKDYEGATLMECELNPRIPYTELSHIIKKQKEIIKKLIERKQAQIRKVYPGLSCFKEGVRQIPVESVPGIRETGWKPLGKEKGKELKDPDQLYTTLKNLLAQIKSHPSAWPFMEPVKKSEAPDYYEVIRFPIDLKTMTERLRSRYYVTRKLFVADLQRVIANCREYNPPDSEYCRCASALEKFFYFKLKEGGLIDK
#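 Free CoA generated was detected with ThioGlo1 (50uM) fluorescence at Ex340nm/Em540nm, read immediately and after 20 min at room temperature. Enzyme, 20 nM in HEPES pH 7.5 buffer, saw compounds 15 min before adding 75uM H3(1-25) peptide and 70uM acetyl-CoA.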
# VDR inhibitor – inhibitors of human vitamin D receptor; VDR-SRC2-3 peptide fluorescence polarization, 2 h; Potency, µM, usual class: inhibitors; actives 0.93% (n = 400,000); AID 504847
#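 Fluorescence polarization assay of small-molecule disruption of VDR binding to coregulator peptide SRC2-3. Compounds and controls pin-transferred, then read after 2 h incubation at ambient room temperature.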
# DT40 TDP1 no CPT – qHTS for Inhibitors of human tyrosyl-DNA phosphodiesterase 1 (TDP1): qHTS in cells in absence of CPT; DT40 Tdp1-/- hTDP1 cells, no CPT, ATP luminescence, 48 h; Potency, µM (doses to about 46.2 µM), hits mostly inhibitors; actives 15% (n = 420,000); AID 686978, 2013; also: nearly all actives have a fitted effect of over 55% in size
#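 Chicken DT40 Tdp1-/- cells complemented with human TDP1, screened without camptothecin (DMSO vehicle only), 400 cells/well. Compounds pin-transferred, cells incubated at 37 °C for at least 48 hr. Growth read as ATP-dependent luminescence (CellTiter-Glo, 30 min at RT).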
# PLK1 PBD block – PLK1 (human) polo-box domain binding inhibition | actives 2.8% (n = 360,000) | Plk1 PBD binding of FITC phosphopeptide, fluorescence polarization | P53350 | AID 720504 | Potency, µM, hits mostly inhibitors; also: series mostly up to about 57 µM; nearly all actives have a fitted effect of over 65% in size
# Numbers stand for hits; 0 = inactive; ? = inconclusive; - = not tested or not shown; [ ] = dose if it differs, or a comment. An excerpt weighted towards active compounds, which were near 18% of everything screened. Calls follow the shape of the dose curve; as a rule, active = well fitted curve in the direction sought with a large enough effect; inconclusive = small, poorly fitted or top-dose-only effect, or another doubt; inactive = no such curve, though single readings can be large; an effect the other way counts as inactive or inconclusive.
SMILES,TDP1 block,DT40 TDP1 CPT,GCN5L2 inh,VDR inhibitor,DT40 TDP1 no CPT,PLK1 PBD block
COc1ccc(S(=O)(=O)/N=C2\C=C(Nc3ccc(O)cc3)C(=O)c3ccccc32)cc1,0,0.82µM,0,0,1.5µM,0
O=C(Nc1ccnc(-c2cccnc2)n1)c1cccc(Cl)c1Cl,0,21µM,0,0,23µM,0
C[C@H](CO)N1C[C@H](C)[C@H](CN(C)S(=O)(=O)c2ccc3ccccc3c2)OCc2cnnn2CCCC1=O,-,?,-,-,?,0
CCN(CC(=O)Nc1ccc(C(C)=O)cc1)CC(=O)Nc1cccc(OC)c1,0,0,0,0,0,0
O=C(CN1C(=O)c2cccnc2Oc2ccc(Cl)cc21)Nc1cccc(C(F)(F)F)c1,0,?,0,0,18µM,-
Cc1ccc(C(C)C)c(OCCn2ccnc2C)c1,-,16µM,0,0,23µM,0
CNC(=O)c1ccc(S(=O)(=O)c2ccc(Cl)cc2)c(NC(C)=O)c1,-,0,?,0,0,0
Fc1ccc(NC(=S)Nc2ccc(Cl)cc2)cc1,0,?,0,0,23.1µM,0
COc1ccccc1-c1ccc(SCC(=O)NCCc2ccccc2)nn1,0,?,0,0,23.1µM,0
Cc1ccc(NC(=O)C(Cc2ccccc2)n2cccc2)cc1C (centres undefined),0,12µM,0,0,16µM,-
COc1ccc(Oc2ccc(-c3ccn[nH]3)cc2)cc1,0,0,0,0,0,0
CCn1c(=O)c2cc(C(=O)NC3CCC(C)CC3)sc2c2ccccc21 (centres undefined),0,16µM,0,0,0,-
Cc1ccccc1Cc1c(C)nc2c(-c3ccccc3)c(C)[nH]n2c1=O,0,?,0,0,21µM,-
Cc1ccccc1CSc1cn(CC(=O)N2CCCC2)c2ccccc12,0,?,0,0,?,-
O=C(CN1C(=O)COc2ccc(Cl)cc21)Nc1ccc(F)cc1,0,?,0,0,?,-
CC(/C=C1\SC(=S)N(c2ccc(C(=O)O)cc2)C1=O)=C\c1ccccc1,0,?,0,89µM,?,24µM
COc1ccc(NCC(=O)Nc2cccc(S(=O)(=O)N3CCCC3)c2)cc1Cl,0,?,0,0,13µM,0
COc1cc(C(=O)OCc2cccc(OC)c2OC)ccc1OCC(=O)N1CCOCC1,0,0,0,0,0,0
CCOc1ccc(-c2nc(C#N)c(NCc3ccco3)o2)cc1,0,20.6µM,0,0,?,0
COc1ccc(C)cc1NC(=O)Cn1c(=O)oc2cc(S(=O)(=O)NCc3ccccc3)ccc21,0,16µM,0,0,15µM,-
S=c1[nH]c2ccc(Cl)cc2[nH]1,0,0,0,?,0,11µM
Cc1cc(N=Cc2c(O)n(-c3cccc(C(F)(F)F)c3)c(=O)c3ccccc23)no1,0,18µM,0,0,23µM,0
Cc1csc(NC(=O)CCCC(=O)c2ccccc2)n1,-,0,0,0,0,0
Cn1c(-c2cccc([N+](=O)[O-])c2)cnc1NCc1ccc(C#N)cc1,0,?,0,0,?,0
CC(=O)N1CCCc2cc(S(=O)(=O)N3CCCC(C(=O)Nc4ccc(C)c(F)c4)C3)ccc21 (centres undefined),0,?,0,0,21µM,-
SMILES,TDP1 block,DT40 TDP1 CPT,GCN5L2 inh,VDR inhibitor,DT40 TDP1 no CPT,PLK1 PBD block
CC1=C(C(=O)NCc2cccc(F)c2)C2(CCCCCC2)OC1=O,0,0,0,0,0,-
COc1ccc2c(c1)c(CC(=O)O)c(C)n2Cc1ccc(F)cc1,0,-,-,-,-,-
Clc1ccc(-c2nc3c4ccccc4ccn3c2Cc2ccccc2)cc1,-,16.4µM,-,-,10.3µM,0
Cc1cc(N2CCN(C)CC2)nc2ccc(NC(=S)NCCC(C)C)cc12,-,23µM,0,0,15µM,?
CC1CN(c2nc3c(c(=O)n(Cc4ccc(Cl)cc4)c(=O)n3C)n2C)CC(C)O1 (centres undefined),0,?,0,0,25.9µM,0
COCCCN=C(c1ccco1)n1c(=S)nc(-c2ccco2)n(CCCOC)c1=S,-,26µM,?,?,?,19µM
Cc1cccc(CCNC(=O)c2nc(-c3ccc(Cl)cc3)n3c2CCCCC3)c1,0,10.3µM,0,0,9.2µM,-
Cc1cc(C)c(NC(=O)CN(C)S(=O)(=O)c2ccc3c(c2)CCC(=O)N3)c(C)c1,0,0,0,0,0,-
Cc1ccccc1CN1CCc2nnc(C(C)NC(=O)C3CCN(C)CC3)n2CC1 (centres undefined),-,0,-,-,0,-
Nc1nc(N)nc(-c2ccc(Cl)c(Cl)c2)n1,0,21µM,0,0,12µM,0
O=[N+]([O-])c1ccc(N/N=C/c2ccccc2O)cc1,-,13µM,0,0,8.2µM,0
COc1ccc(CN(C(=O)c2nsc(Cl)c2Cl)C(C(=O)NC2CCCCC2)c2ccc(OC)cc2)cc1 (centres undefined),0,5.8µM,0,0,23µM,0
CCN(Cc1ccncc1)C(=O)c1cc(COc2ccc(OC)cc2Cl)on1,0,16.4µM,0,0,?,0
CC(C)c1ccc(CN(C)CC(O)c2ccccc2)cc1 (centres undefined),0,0,0,0,0,0
CCCCN(CC)C(=O)CSc1nc2ccccc2c(=O)n1Cc1ccco1,0,?,0,0,?,-
CCOc1ccc(S(=O)(=O)NCCc2csc3nc(-c4ccc(F)cc4)nn23)cc1,0,12µM,0,0,6.5µM,-
COc1ccccc1N1CCN(C(=O)Cn2cnc3c2c(=O)n(C)c(=O)n3C)CC1,0,?,0,0,0,0
COc1cccc(Cn2cnc(-c3ccccc3OC)c2-c2cc(C)cc(C)c2)c1,-,?,-,-,?,0
CC(O)(c1ccc(F)c(F)c1)c1nc(-c2cnc3ccccc3c2)cs1 (centres undefined),-,16µM,-,-,15µM,0
O=C(CCc1nnc(COc2ccccc2)o1)NCc1ccccc1C(F)(F)F,0,0,0,0,0,0
O=C(Nc1cccc(Cl)c1)c1ccc(F)c(S(=O)(=O)NCc2ccc3c(c2)OCO3)c1,0,0,0,?,26µM,0
COc1ccccc1C(=O)N1c2ncnn2C2(CCCCC2)[C@@H]2CCCC[C@@H]21,0,0,0,0,0,-
